# Screening data (PubChem BioAssay)
# Compounds with a hit are over-represented: about 4.2% of the library has one in this group of screens.
# Hsp90 Hop PPI: changes Hsp90-Hop TPR2A binding signal, up or down | 71,000 compounds, 0.44% hits | AID 595 | Potency, µM (doses to about 57 µM) | AlphaScreen TPR2A-His6 binding biotin-Hsp90 C-terminal peptide; active = well fitted curve in either direction with a large enough effect; inconclusive = small, poorly fitted or top-dose-only effect, or another doubt
# TsaE inh: YjeE (TsaE) inhibition, E. coli; purified YjeE enzyme, qHTS inhibition assay; P0AF67; 71,000 compounds, 0.05% hits; Potency, µM
#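 Fluorescence polarization of a BODIPY Texas Red–ADP probe (2 uM) bound to purified YjeE (10 uM) was read after 15 min room-temperature incubation with compounds. Loss of polarization marks inhibitors; ADP serves as titrated control.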
# ERK AVP inh: vasopressin-driven ERK pathway inhibition | 72,000 compounds, 0.99% hits | HEK293-V1b, vasopressin-stimulated pERK AlphaScreen | Potency, µM (highest dose often 57.5 µM), most hits filed as inhibitors; note: nearly all actives have a fitted effect of over 55% in size
#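 HEK293 cells stably expressing V1b receptor, seeded overnight in 1% FBS, were treated with compounds for 30 min at 37C, then stimulated 5 min with 25 nM vasopressin; phospho-ERK read by AlphaScreen SureFire after lysis.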
# Tau fil binding: binds recombinant human tau filaments; P10636; recombinant tau filaments, thioflavin S fluorescence, 15 h; filaments grown with octadecylsulfate alongside compound; Potency, µM (series often up to 57.1 µM); 71,000 compounds, 2% hits;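 note: actives lower thioflavin S fluorescence by blocking filaments or displacing dye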
#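 Assay mix: 1 uM His-tagged tau, 30 uM sodium octadecylsulfate, thioflavine S dye in HEPES/NaCl/DTT buffer. Compound is added prior to the inducer. Fluorescence after 15 h at 37 C.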
# ALOX15 inhib: inhibitors of human 15-lipoxygenase (ALOX15) | purified 15hLO-1, xylenol orange hydroperoxide absorbance | Potency, µM (series often up to 57.1 µM), actives largely listed as inhibitors | 74,000 compounds, 1.4% hits | AID 887; note: nearly all actives have a fitted effect of over 55% in size
# Target sequence (P16050 whole entry, looked up): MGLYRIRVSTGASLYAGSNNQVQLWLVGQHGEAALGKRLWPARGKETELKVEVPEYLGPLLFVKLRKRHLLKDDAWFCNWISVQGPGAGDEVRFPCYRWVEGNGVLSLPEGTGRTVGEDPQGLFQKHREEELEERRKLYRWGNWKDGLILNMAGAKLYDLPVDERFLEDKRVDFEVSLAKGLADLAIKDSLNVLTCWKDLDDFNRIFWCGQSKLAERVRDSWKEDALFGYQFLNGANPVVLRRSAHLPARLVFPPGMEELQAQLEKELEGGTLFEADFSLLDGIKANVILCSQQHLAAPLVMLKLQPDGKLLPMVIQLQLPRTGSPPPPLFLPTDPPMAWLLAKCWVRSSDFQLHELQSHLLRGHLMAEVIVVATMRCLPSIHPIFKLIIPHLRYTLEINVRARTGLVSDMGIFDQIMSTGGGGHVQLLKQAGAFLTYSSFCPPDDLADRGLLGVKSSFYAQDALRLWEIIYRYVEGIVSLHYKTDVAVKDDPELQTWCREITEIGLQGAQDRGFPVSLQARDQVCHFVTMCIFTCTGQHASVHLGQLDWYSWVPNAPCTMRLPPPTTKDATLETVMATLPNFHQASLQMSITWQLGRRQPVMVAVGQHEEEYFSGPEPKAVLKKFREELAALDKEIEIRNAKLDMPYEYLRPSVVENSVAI
#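 Purified human 15hLO-1 (40 nM) in 25 mM Hepes pH 7.5, 0.01% Triton X-100, preincubated 15 min RT with compound, then 50 uM arachidonic acid for 6 min. Hydroperoxide read by ferrous/xylenol orange, 30 min; 573/405 nm absorbance ratio gave progress.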
# DNA Pol III inh: blocks replication by bacterial DNA polymerase III holoenzyme; Potency, µM (series often up to 57.1 µM); reconstituted DNA polymerase III holoenzyme replication, biochemical; 71,000 compounds, 0.25% hits
#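 Reconstituted *E. coli* holoenzyme (0.35 nM Pol III, 1 nM beta, 154 nM SSB, 2 nM primase) was preincubated with compound for 15 min at RT. Synthesis on 1.4 nM ssM13Gori ran 35 min, then was stopped with PicoGreen/EDTA and read as dsDNA fluorescence.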
# Hits are given with their value; . = inactive; ? = inconclusive; / = no result given; ! = not confirmed by another sample; [ ] = dose if it differs, or a comment. Unless noted, calls come from the whole dose curve; as a rule, active = well fitted curve in the direction sought with a large enough effect; inconclusive = small, poorly fitted or top-dose-only effect, or another doubt; inactive = no such curve, though single readings can be large; an effect the other way counts as inactive or inconclusive.
SMILES,Hsp90 Hop PPI,TsaE inh,ERK AVP inh,Tau fil binding,ALOX15 inhib,DNA Pol III inh
O=C(c1cccc(F)c1)N1CCC2(CCCN(c3ccc(-c4ccccc4)cc3)C2)CC1,.,.,.,.,.,.
C=CCNC(=O)CCCOc1cc(C)ccc1C,.,.,.,.,.,.
CCCCc1c2ccccc2nc2[nH]c3ccccc3c12,.,.,.,.,/,.
COc1ccc(CNC(=O)CS(=O)Cc2nc(-c3ccccc3C)oc2C)cc1 (stereo not drawn),.[2.3 µM],.,20µM,.,.,.
CCCc1cc(=O)[nH]c(Nc2ccc(N3CCCCC3)cc2)n1,.,.,?,25µM,.,.
Cc1c(N=CC=Nc2c(C)n(C)n(-c3ccccc3)c2=O)c(=O)n(-c2ccccc2)n1C,.[11 µM],.,.,.[11.4 µM],.[11.4 µM],.[11.4 µM]
O=C(CSc1nnc(Cc2ccccc2)o1)NCc1ccco1,.,.,.,.,.,.
O=S1(=O)CC(NCc2ccccc2)C(Nc2ccccc2)C1 (stereo not drawn),.,.,.,.,.,.
COc1ccc2[nH]cc(CCNc3ccnc(-c4ccccc4C)n3)c2c1,?,.,.,15.8µM,?,.
O=C1CCNc2cc3ccccc3cc21,.,.,.,20µM,?,.
CCOC(=O)C1CCN(C(=O)CN(Cc2ccc(Cl)cc2)S(C)(=O)=O)CC1,.,.,.,.,.,.
COc1ccc(C2C(C(C)=O)=C(C)N=c3s/c(=C\c4cc(C)n(C)c4C)c(=O)n32)c(OC)c1 (stereo not drawn),?,.,.,.,?,.
Cc1c(N=C/C=C2\N(C)c3ccccc3C2(C)C)c(=O)n(-c2ccccc2)n1C,.,.,.,1µM,.,.
C=CCSc1nc(C)c(CC(=O)OCC(C)C)c(=O)[nH]1,.,.,.,.,.,.
Nc1nc2c(cnn2CCc2ccccc2)c2nc(-c3ccco3)nn12,/,/,.,/,20µM,/
COc1ccc(N2CCC(CNS(=O)(=O)c3cccc(C(F)(F)F)c3)C2)cc1 (stereo not drawn),.,.,.,1.3µM,0.79µM,.
COCCn1c(C)cc(C(=O)CSc2nnc3ccccn23)c1C,.,.,.,.,.,.
Cc1nc2nc(-c3ccco3)[nH]n2c(=O)c1Cc1ccccc1,.,.,.,.,16µM,.
COC(=O)C[C@](O)(CCCC(C)(C)O)C(=O)O[C@@H]1C(OC)=C[C@]23CCCN2CCc2cc4c(cc2[C@H]13)OCO4,.,.,.,?,.,.
O=C(NC1CCS(=O)(=O)C1)OC1CCCCC1 (stereo not drawn),.,.,.,.,.,0.5µM
Oc1ccc2ccccc2c1/C=C\c1ccc2c(Br)cc(Br)c(O)c2n1,.[11 µM],.,.[11.5 µM],2.5µM,?,.[11.4 µM]
O=c1c2ccccc2sc2nc(C3CCCCC3)n(Cc3ccco3)c(=O)c12,.,.,.,10µM,.,.
O=C(c1ccc(S(=O)(=O)N2CCCC2)cc1)N1CCN(Cc2ccc3c(c2)OCO3)CC1,.,.,.,.,.,.
COc1ccc(NC(=O)N2CCC3(CC2)CCN(C(=O)c2cnccn2)CC3)cc1,.,.,.,.,.,.
O=[N+]([O-])c1nccn1C[C@H](O)CN1CCCCC1,.[11 µM],.,.[11.5 µM],.[11.4 µM],.[11.4 µM],.[11.4 µM]
SMILES,Hsp90 Hop PPI,TsaE inh,ERK AVP inh,Tau fil binding,ALOX15 inhib,DNA Pol III inh
COc1cc(C(=O)NCc2ccc(-c3nc4ccccc4o3)cc2)cc(OC)c1OC,.,.,.,.,.,.
COc1ccc(CCNC2=NCCS2)cc1,.,.,.,.,.,.
O=C(CSc1nc2ccccc2c(=O)[nH]1)c1cccs1,.,.,.,.,.,.
CC(C)OC(=O)c1c(NC(=O)c2cccs2)sc2c1CCCC2,25µM,.,.,.,.,.
Cc1nn2cc(-c3ccc(N)cc3)nc2s1,.,.,.,16µM,.,.
O=C(Sc1nnc(-c2ccccc2)o1)N1c2ccccc2Sc2ccccc21,.[11 µM],.,.,.[11.4 µM],2.5µM,.[11.4 µM]
O=C(Nc1ccc(Nc2ccccc2)cc1)c1ccco1,.,.,.,20µM,.,.
Oc1c(C(O)(c2ccccc2)c2ccc3ccccc3c2O)ccc2ccccc12,?,.,.[11.5 µM],1.3µM,.[11.4 µM],.[11.4 µM]
Cc1cc(C)c2cc(C#N)c(SCC(=O)NCc3ccco3)nc2c1,.,.,.,20µM,?,.
CC(=O)Nc1cccc(C)c1,.,.,.,.,.,.
COc1ccc(S(=O)(=O)N2CCCCC2)cc1C(C)C,.,.,.,.,.,.
COCc1cc(C)nc2sc(C(=O)OC(C)C)c(N)c12,.,.,.,.,.,.
COc1ccc(Cn2c(-c3ccco3)nc3oc4ccccc4c(=O)c3c2=O)cc1,.,.,.,.,.,.
Cc1cccc2cc3c(nc12)SC(=NCC1CCCO1)N(Cc1ccco1)C3 (stereo not drawn),.,.,?,?,10µM,.
CCOc1ccc2nc3sc(C(=O)N4CCN(C)CC4)c(N)c3cc2c1,.,.,.,?,.,.
CNc1nc2c(c(=O)[nH]c(=O)n2C)n1CCOC,.,.,.,.,.,.
CCN(CC)c1ccc(NC(=O)Nc2cccc(C(C)=O)c2)cc1,.,.,?,20µM,.,.
CN(C)c1ccc(O)c2c1C[C@H]1C[C@H]3[C@@H](N(C)C)C(=O)C(C(N)=O)=C(O)[C@]3(O)C(=O)C1=C2O,.,.,.,.,.,.
Cc1nn(C)c(C)c1NS(=O)(=O)c1ccccc1,.,.,.,.,.,.
CCOc1cccc(C(=O)Nc2ccc(N(CC)CC)cc2)c1,.[11 µM],.,?,3.2µM,.[11.4 µM],.[11.4 µM]
Cc1cc2c(ccc3[nH]onc32)n1,?,.,?,.,20µM,.
CCOC(=O)CCCNC(=O)COC(=O)c1cccc(C)c1O,.,.,.,.,.,.
CCCC[C@@H]1C[C@H]1C(NC(=O)c1ccco1)c1ccc(-c2ccccc2)cc1 (stereo partly drawn),.,.,.,.,/,.
CCN(CC)CCCC(C)n1c(-c2ccccc2)nc2c(NCc3ccccc3)nc(C)nc21 (stereo not drawn),.,.,.,.,?,.
O=C(OCC(=O)c1ccccc1Br)c1ccccn1,25µM,.,.,.,.,.
CSc1ccccc1NC(=O)CCn1c(=O)sc2ccccc21,.,.,.,.,.,.
COC(=O)C1=CN(C)C=C(C(=O)OC)C1c1ccccc1Cl,.,.,.,.,.,.
CC(C)(C)c1ccc(-c2nnc3sc(-c4ccccn4)nn23)cc1,2µM,.,/,?,.,.
Fc1ccc(C2=Nn3c(Cc4ccccc4)nnc3SC2)cc1,.,.,.,.,.,.
COc1ccc(-c2n[nH]c(C)c2-c2ccc(Cl)cc2)c(O)c1OC,.,.,25µM,.,.,.
